Measurements reported in PubChem BioAssay (NCATS).
A number with no mark means an inactive call. The call rests on the fitted dose curve; in most records, active means well fitted curve in the direction sought with a large enough effect; inconclusive means small, poorly fitted or top-dose-only effect, or effect the other way, or another doubt; inactive means no such curve, though single readings can be large or run the other way.

Assay: Inducers of the Endoplasmic Reticulum Stress Response (ERSR) in human glioma: Validation (AID 504836); further: 0% is about no effect
Conditions: human glioma cells, ER stress response reporter; series mostly up to 38.3 µM; activation: at the top concentration
How it was run: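 Stably transfected U87-MG human glioma cells carrying a GRP78-based luminescent sensor were seeded at 1000 cells/well, pin-dosed with compounds and incubated 16 h. Luciferase reagent was then added, and end-point luminescence was read after 10 min at room temperature.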

| SMILES | activation [%] |
| --- | --- |
| Nc1ccc(N2C(=O)c3ccccc3C2=O)c(Cl)c1 | -3.12 |
| Cn1c(=O)[nH]c2ncn(C)c2c1=O | -3.67 |
| CCN(CC)CCOC(=O)c1cc(Cl)c(N)cc1OC | -0.914 |
| C#CC(N)CCC(=O)O (stereo unspecified) | 0.223 |
| Fc1cccc(/C=N/N=C/c2cccc(F)c2)c1 | 0.597 |
| c1ccc2c(c1)CC(N1CCN(c3cccc4c3OCCO4)CC1)C2 | -4.45 |
| CCn1c(=O)[nH]c2cc(Cl)c(Cl)cc21 | -2.66 |
| CN1CCc2cccc3c2C1Cc1ccc(O)c(O)c1-3 (stereo unspecified) | -3.11 |
| N[C@H](C(=O)O)[C@H](O)C(=O)O | 1.55 |
| CN[C@H](CC(C)C)C(=O)N[C@H]1C(=O)N[C@@H](CC(N)=O)C(=O)N[C@@H]2C(=O)N[C@H]3C(=O)N[C@H](C(=O)N[C@H](C(=O)O)c4cc(O)cc(O)c4-c4cc3ccc4O)[C@H](O)c3ccc(c(Cl)c3)Oc3cc2cc(c3O[C@@H]2O[C@H](CO)[C@@H](O)[C@H](O)[C@@H]2O[C@H]2C[C@](C)(N)[C@H](O)[C@H](C)O2)Oc2ccc(cc2Cl)[C@H]1O | -4.13 |
| COc1ccc2c(c1)c(CC(=O)O)c(C)n2Cc1ccc(Cl)cc1 | -4.53 |
| CCSC(=N)N | -1.21 |
| C[C@]12C=CC(=O)C=C1CC[C@@H]1C2=CC[C@]2(C)[C@@H](C(=O)CN3CCN(c4cc(N5CCCC5)nc(N5CCCC5)n4)CC3)CC[C@@H]12 | -0.69 |
| CNc1cc(NS(=O)(=O)c2ccc(N)cc2)nc(NC)n1 | -1.15 |
| CC(C)NC[C@H](O)COc1ccc(CC(N)=O)cc1 | -3.13 |
| O=C(O)CC1CC(c2ccccc2)=NO1 (stereo unspecified) | -0.0602 |
